Measured values reported in PubChem BioAssay (Tox21).
Records with an inconclusive call do not appear. The source made the active and inactive calls. Unless noted, calls come from the whole dose curve; as a rule, active = well fitted curve in the direction sought with a large enough effect in the repeat runs; inconclusive = weak or mixed curves; inactive = no such curve, though single readings can be large; an effect the other way counts as inactive or inconclusive.

Legend:
[1] = qHTS assay to identify small molecule agonists of the vitamin D receptor (VDR) signaling pathway - cell viability counter screen (AID 743224); note: nearly all actives have a fitted effect of over 50% in size; note: potency is the fitted concentration of half-maximal effect
Method in brief: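 Cells: VDR-bla, 2,000/well, settled 4 h. Treatment: compounds in DMSO, 16 h, 37C/5% CO2. Readout: CellTiter-Glo luminescence after 30 min RT.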

[2] = qHTS assay to identify small molecule antagonists of the vitamin D receptor (VDR) signaling pathway - cell viability counter screen (AID 743225); note: nearly all actives have a fitted effect of over 50% in size
Method in brief: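 Viability counter screen run in the same wells as the beta-lactamase reporter assay: HEK 293T VDR-UAS-bla cells, 16 h compound exposure at 37C with 3 nM (final) 1-alpha,25-dihydroxyvitamin D3. CellTiter-Glo luminescence, 30 min, room temperature.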

[3] = qHTS assay to identify small molecule agonists of the endoplasmic reticulum stress response signaling pathway - cell viability counter screen (AID 1159517; calls by dose curve;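 note: HeLa cells carrying an ER stress response element beta-lactamase reporter; series mostly up to about 61 µM; nearly all actives have a fitted effect of over 50% in size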)
Method in brief: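 In parallel with the ESRE reporter read, cytotoxicity was scored by CellTiter-Glo luminescence (30 min, room temperature) on HeLa ESRE-bla cells dosed for 5 hr.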

[4] = qHTS assay to identify small molecule antagonists of the retinoid-related orphan receptor gamma (ROR-gamma) signaling pathway - cell viability counter screen (AID 1159520); note: nearly all actives have a fitted effect of over 50% in size; note: potency is the fitted concentration of half-maximal effect
Method in brief: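 Tet-on ROR gamma CHO cells were given compounds for 2 hr, then doxycycline hyclate at 1 uM final, and incubated 16 hr at 37 C. Viability was measured as ATP content by CellTiter-Glo luminescence.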

[5] = biological target: Nuclear receptor ROR-gamma (Homo sapiens) (UniProt P51449); assay: qHTS assay to identify small molecule antagonists of the retinoid-related orphan receptor gamma (ROR-gamma) signaling pathway (AID 1159521; note: nearly all actives have a fitted effect of over 50% in size; note: potency is the fitted concentration of half-maximal effect)
Method in brief: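 Luminescence readout (ONE-Glo, 30 min RT) after 16 h doxycycline induction; loss of signal scored as antagonism. CHO cells with TET-inducible RORγ and RORE-LUC reporter; compounds added 2 h before 1 uM final doxycycline.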

[6] = qHTS assay to identify small molecule agonists of the AP-1 signaling pathway - cell viability counter screen (AID 1159525; calls by dose curve; note: nearly all actives have a fitted effect of over 55% in size; note: potency is the fitted concentration of half-maximal effect)
Method in brief: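 Same-well cytotoxicity counter screen of the Tox21 10K library in ME-180 cells. The readout is ATP-dependent luminescence after 5 h compound treatment. Data are normalised to DMSO and tetra n-octyl ammonium bromide controls.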

[7] = qHTS assay to identify small molecule agonists of the AP-1 signaling pathway (AID 1159526; calls by dose curve)
[8] = qHTS assay to identify small molecule agonists of the NFkB signaling pathway - cell viability counter screen (AID 1159515; calls by dose curve; note: nearly all actives have a fitted effect of over 55% in size; note: potency is the fitted concentration of half-maximal effect)
Method in brief: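 Cells are seeded (2,000 NFkB-bla ME-180 per well), rested overnight, and dosed with DMSO-dissolved compounds for 5 hr at 37 C. Viability is then read by CellTiter-Glo luminescence after 30 min at room temperature.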

[9] = qHTS assay to identify small molecule agonists of the endoplasmic reticulum stress response signaling pathway (AID 1159516; active = well fitted activation curve with a large enough effect in the signal ratio in the repeat runs, not every such curve was filed as active; the % refers to the signal ratio; note: potency is the fitted concentration of half-maximal effect)
Method in brief: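 Cells are seeded at 1,500 per well and incubated overnight. Compounds in DMSO are added for 5 hr at 37 C, then beta-lactamase FRET substrate for 2 hr at room temperature, and fluorescence at 460 and 530 nm is measured.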

Measured: Potency

CCCCCCCC/C=C\CCCCCCCCO
not listed: [8] | [9]
inactive: all other assays above

CC1(C)[C@@H](OC(=O)CCC(=O)O)CC[C@]2(C)[C@H]3C(=O)C=C4[C@@H]5C[C@@](C)(C(=O)O)CC[C@]5(C)CC[C@@]4(C)[C@]3(C)CC[C@@H]12
not listed: [7] | [9]
inactive: all other assays above

CC(C)C(O)(c1ccc(OC(F)(F)F)cc1)c1cncnc1 (centres undefined)
not listed: [3] | [8]
inactive: all other assays above

O=c1cc(-c2ccccc2)oc2cc(O)cc(O)c12
not listed: [5] | [7] | [8]
inactive: all other assays above

C[C@@H](O)[C@H]1C(=O)N2C(C(=O)O)=C([C@H]3CCCO3)S[C@H]12
inactive: [8] | [3] | [4] | [5] | [6]

Oc1cc2c(cc1O)[C@H]1c3ccc(O)c(O)c3OC[C@@]1(O)C2
inactive: [1] | [2] | [4] | [6] | [7]
active: [5] 13.9 µM

Cc1cc2c(OCC(CNC(C)(C)C)OC(=O)c3ccccc3)cccc2[nH]1 (centres undefined)
not listed: [5] | [8]
inactive: all other assays above

COc1cc(C(=O)NCCCCCC(=O)O)cc(OC)c1OC
not listed: [8]
inactive: all other assays above

CC1CC(C)C(=O)C1=O (centres undefined)
not listed: [5] | [9]
inactive: all other assays above

Nc1nnc(-c2ccc([N+](=O)[O-])o2)o1
active: [5] 6.86 µM
inactive: [1] | [2] | [9] | [4] | [6]

C1C[C@@H]2[C@H]3CC[C@H](C3)[C@@H]2C1
not listed: [3] | [7] | [8]
inactive: all other assays above

CCCC(=O)C(=O)O
not listed: [8]
inactive: all other assays above

CCOC(=O)c1ccc(I)cc1
not listed: [7] | [8]
inactive: all other assays above

CC(=O)Oc1ccc([N+](=O)[O-])cc1CCl
not listed: [3] | [4] | [9]
inactive: all other assays above

Oc1c(I)cc(I)c2cccnc12
inactive: [3] | [4]

CCCCCCCCCCC(=O)O
not listed: [2] | [5] | [9]
inactive: all other assays above

CC1(C)O[C@@H]2C[C@H]3[C@@H]4C[C@H](F)C5=CC(=O)C=C[C@]5(C)[C@H]4[C@@H](O)C[C@]3(C)[C@]2(C(=O)CO)O1
not listed: [5] | [7] | [9]
inactive: all other assays above

c1ccc2sc(SN(C3CCCCC3)C3CCCCC3)nc2c1
not listed: [8]
inactive: all other assays above

COC(=O)CCS
not listed: [8] | [9]
inactive: all other assays above

COc1ccc(OC(=O)N(CC(=O)O)Cc2ccc(OCCc3nc(-c4ccccc4)oc3C)cc2)cc1
not listed: [5] | [9]
inactive: all other assays above

CC(C)(C)CC(=O)OCC(=O)[C@@]1(O)CC[C@H]2[C@@H]3CCC4=CC(=O)C=C[C@]4(C)[C@H]3[C@@H](O)C[C@@]21C
active: [5] 26.6 µM
not listed: [6] | [8]
inactive: all other assays above

CCC(OCCCOC)OC(C)=O (centres undefined)
not listed: [3] | [8]
inactive: all other assays above

CCOC(=O)C1=C(C)NC(C)=C(C(=O)OC)C1c1cccc(Cl)c1Cl (centres undefined)
inactive: [8] | [5] | [6] | [7]

O=c1cc(-c2ccccc2)oc2ccc3ccccc3c12
inactive: [5]
active: [1] 19.5 µM | [8] 54.9 µM | [4] 27.3 µM | [6] 24.5 µM

CCCCCCNC(=O)n1cc(F)c(=O)[nH]c1=O
not listed: [2] | [8]
inactive: all other assays above

OCCOCC#CCOCCO
active: [9] 49 µM
not listed: [4] | [8]
inactive: all other assays above

COc1ccccc1Oc1c(NS(=O)(=O)c2ccc(C(C)(C)C)cc2)nc(-c2ncccn2)nc1OCCO
inactive: [2] | [8] | [3] | [4] | [6]
active: [5] 18.8 µM

CCCCCC[C@@H](O)C/C=C\CCCCCCCC(=O)OCC(O)CO (some centres undefined)
not listed: [7] | [8]
inactive: all other assays above
